Screening results (PubChem BioAssay)
Hits are enriched below; roughly 2.9% of the tested compounds scored in any of these assays.
A549 tox-1 = counter-screen for Nrf2 inhibitors: cytotoxicity in A549 cells; A549 ARE-Fluc cells, CellTiter-Fluor viability, 18-24 h; 390,000 tested, 0.16% active; Potency, µM (top dose mostly 46 µM), for inactives: top-dose activity change, negative = cytotoxicity, hits mostly inhibitors; AID 504648; note: % is set by controls: 0 for no effect and ±100 for the full control effect
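Cytotoxicity counterscreen: CellTiter-Fluor fluorescence was measured in A549 ARE_Fluc cells after 18-24 h of compound exposure in a concentration series. The subsequent BugLite luminescent read reports ARE-luciferase activity.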
ATXN2 expr inh = inhibitors of ATXN2 expression; 360,000 tested, 0.72% active; Potency, µM (series often up to 57 µM), inactives show at the top dose activity change, negative = inhibition, actives largely listed as inhibitors; HEK-293 ATXN2-luciferase reporter, luminescence, 24 h; note: % is set by controls: 0 for no effect and ±100 for the full control effect; nearly all actives have a fitted effect of over 55% in size
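ATXN2-luciferase reporter cells (luciferase flanked by upstream and downstream ATXN2 gene portions) were treated 24 h at 37 °C with compounds at up to 57 uM. SteadyGlo luminescence gave expression; GF-AFC fluorescence gave viability.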
Nrf2 block = inhibitors of Nrf2 signaling | A549 ARE-Fluc reporter, luciferase luminescence, 18-24 h | Potency, µM (highest dose often 46 µM), for inactives: at the highest dose activity change, negative = inhibition, most hits filed as inhibitors | 360,000 tested, 2.1% active | AID 504444; note: % is set by controls: 0 for no effect and ±100 for the full control effect; nearly all actives have a fitted effect of over 60% in size
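A549 ARE_Fluc cells (5000/well, 5% FBS OPTI-MEM) pre-incubated 2 h, then treated with compounds 18-24 h at 37C/5% CO2 in concentration-response. CellTiter-Fluor viability read first; BugLite luciferase luminescence after 15 min at room temperature gives Nrf2 activity.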
Nrf2 activator = activators of Nrf2 (ARE) signaling | AREc32 ARE-luciferase reporter (MCF7-derived line), luminescence, 24 h | Potency, µM (doses to about 46.1 µM), for the others: top-dose activation, hits mostly activators | 410,000 tested, 0.31% active | AID 624171; note: % of control where 0% means no effect; nearly all actives have a fitted effect of over 65% in size
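Nrf2 activation is followed as ARE-luciferase induction in the AREc32 line after one day of compound treatment; luminescence is read with Steady-Glo.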
ATXN viability = viability counter-screen for ATXN expression inhibitors; AID 651635; Potency, µM (titrated, usually from 56.7 µM), usual class: cytotoxic; 400,000 tested, 0.49% active; S2 cells (HEK-293 line with an ATXN2-luciferase reporter) viability, CellTiter-Fluor protease fluorescence, 24 h; note: nearly all actives have a fitted effect of over 40% in size
FLuc counter 3 = blocks purified firefly luciferase in Nrf2 counterscreen. shares compounds with Nrf2 block. purified firefly luciferase, luminescence inhibition. Potency, µM (series often up to 57.5 µM), inactives show at the highest dose activity change, negative = inhibition, actives largely listed as inhibitors. 1,400 tested, 4% active. AID 720522; note: % is set by controls: 0 for no effect and ±100 for the full control effect; nearly all actives have a fitted effect of over 65% in size
Target sequence (P08659 whole entry, looked up): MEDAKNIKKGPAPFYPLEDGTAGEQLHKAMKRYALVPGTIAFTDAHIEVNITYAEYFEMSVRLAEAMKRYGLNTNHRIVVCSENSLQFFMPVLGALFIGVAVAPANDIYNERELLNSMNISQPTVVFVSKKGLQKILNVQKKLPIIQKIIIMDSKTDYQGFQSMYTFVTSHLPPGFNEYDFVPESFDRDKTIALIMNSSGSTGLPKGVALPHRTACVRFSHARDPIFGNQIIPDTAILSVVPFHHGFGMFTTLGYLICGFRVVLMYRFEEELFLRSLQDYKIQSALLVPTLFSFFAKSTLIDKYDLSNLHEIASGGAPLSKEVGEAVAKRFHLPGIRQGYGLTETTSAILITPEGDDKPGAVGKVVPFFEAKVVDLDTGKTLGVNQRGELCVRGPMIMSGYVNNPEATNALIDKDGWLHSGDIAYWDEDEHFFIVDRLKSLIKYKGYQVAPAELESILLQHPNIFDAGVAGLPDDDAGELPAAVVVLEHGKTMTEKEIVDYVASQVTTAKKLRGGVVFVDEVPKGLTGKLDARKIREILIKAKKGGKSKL
A549 tox-2 = counter-screen for Nrf2 inhibitors: cytotoxicity in A549 ARE cells. shares compounds with Nrf2 block. A549 ARE-Fluc cells, cytotoxicity counterscreen. 1,400 tested, 2% active. Potency, µM (top dose mostly 46.1 µM), for the others: top-dose activity change, negative = cytotoxicity, actives largely listed as inhibitors;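 note: cells exposed to compounds for 18 to 24 hours; % is set by controls: 0 for no effect and ±100 for the full control effect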
Nrf2 ARE inh = confirmation of Nrf2 inhibitors in A549 ARE reporter cells; A549 ARE-firefly luciferase reporter, luminescence; shares compounds with Nrf2 block; Potency, µM (titrated, usually from 46.1 µM), for the others: top-dose activity change, negative = inhibition, actives largely listed as inhibitors; 1,400 tested, 74% active; note: % is set by controls: 0 for no effect and ±100 for the full control effect; nearly all actives have a fitted effect of over 65% in size
* hit, by the source's call; ! = not active in a repeat. Calls come from the whole dose curve; as a rule, active = well fitted curve in the direction sought with a large enough effect; inconclusive = small, poorly fitted or top-dose-only effect, or another doubt; inactive = no such curve, though single readings can be large; an effect the other way counts as inactive or inconclusive. Potency is the fitted concentration of half-maximal effect.

O=C(CSc1nnc2ccc(-c3ccccn3)nn12)Nc1ccccc1 was read as A549 tox-1 -3%, ATXN2 expr inh 9%, Nrf2 block 4%, Nrf2 activator -1% and ATXN viability inactive.
COc1cccc(N2CC(NC(=O)/C=C\c3ccc(OC)c(OC)c3)CC2=O)c1 (stereo not drawn) was read as A549 tox-1 10% and Nrf2 activator 1%.
`CCCCOc1ccc(C)cc1CN(CCO)CCO` gave A549 tox-1 -2%, ATXN2 expr inh -8%, Nrf2 block 13%, Nrf2 activator 0% and ATXN viability inactive.
`Cc1ccc(N2C(=O)c3ccccc3C2=O)c(C)c1` gave A549 tox-1 -3% and Nrf2 block 13%.
For CCC(=O)N1CCN(c2nc(-c3ccc(Cl)cc3)cs2)CC1 the results were A549 tox-1 -7%, ATXN2 expr inh inconclusive, Nrf2 block inconclusive, Nrf2 activator 3% and ATXN viability inactive.
Screening Cc1ccc(NC(=S)NC(=O)c2ccc(F)cc2)cc1S(=O)(=O)Nc1ccccc1Cl returned A549 tox-1 inconclusive, ATXN2 expr inh inconclusive, Nrf2 block 7.3µM*, Nrf2 activator 2%, ATXN viability inactive, FLuc counter 3 -10%, A549 tox-2 -12% and Nrf2 ARE inh inconclusive.
`CS(=O)(=O)c1cccc(C(=O)N(CCc2ccccc2)Cc2cccs2)c1` gave A549 tox-1 -1%, ATXN2 expr inh -6%, Nrf2 block 27%, Nrf2 activator -1% and ATXN viability inactive.
Screening COc1ccc(CNC(=O)CCNC(=O)N2CCn3c2nc2ccccc23)cc1 returned A549 tox-1 0%, ATXN2 expr inh 1%, Nrf2 block -6%, Nrf2 activator -1% and ATXN viability inactive.
O=C1NC(=O)C(=Cc2ccc3c(c2)OC(F)(F)O3)S1 was read as ATXN2 expr inh 51%.
`CC(/C=N\NC(=O)Cn1c(C)nc2ccccc21)=C\c1ccccc1` gave A549 tox-1 -19%, ATXN2 expr inh inconclusive, Nrf2 block 8.2µM*, Nrf2 activator 13%, ATXN viability inconclusive, FLuc counter 3 -2%, A549 tox-2 -18% and Nrf2 ARE inh 7.3µM*.
For CSc1nc2nc3c(cc2c(=O)n1-c1ccccc1C)CCCC3 the results were A549 tox-1 inconclusive, ATXN2 expr inh inconclusive, Nrf2 block 5.8µM*, Nrf2 activator 0%, ATXN viability inconclusive, FLuc counter 3 1% and A549 tox-2 -22%.
Screening CC(C)(C)c1ccc(-n2ncc3c2CCCC3NC(=O)c2ccncc2)cc1 (stereo not drawn) returned A549 tox-1 -12%, ATXN2 expr inh -8%, Nrf2 block 2.6µM*, Nrf2 activator 0%, ATXN viability inactive, FLuc counter 3 inconclusive, A549 tox-2 -6% and Nrf2 ARE inh 8.2µM*.
Screening CN(C)c1ccc(/C=C/c2ccc3c4ccccc4ccc3[n+]2-c2ccccc2)cc1 returned A549 tox-1 10µM*, ATXN2 expr inh 1.1µM*, Nrf2 block 3.7µM*, Nrf2 activator -3%, FLuc counter 3 inconclusive, A549 tox-2 7.3µM* and Nrf2 ARE inh 2.9µM*.
`C[C@]12C=CC(=O)C=C1CC[C@@H]1[C@@H]2[C@@H](O)C[C@@]2(C)[C@H]1CC[C@]2(O)C(=O)CO` gave A549 tox-1 -11%, ATXN2 expr inh 1%, Nrf2 block 0.058µM*, Nrf2 activator 0%, ATXN viability inactive, FLuc counter 3 3%, A549 tox-2 -2% and Nrf2 ARE inh 0.073µM*.
For Cc1cc(Cl)c(S(=O)(=O)N2CCCC2)cc1OCC(=O)NC1CCCCC1 the results were ATXN2 expr inh -16%, Nrf2 block 7.3µM*, Nrf2 activator -1%, ATXN viability inactive, FLuc counter 3 0% and A549 tox-2 -18%.
COc1ccc(C(=O)Nc2ccc3ccccc3n2)cc1OC was read as A549 tox-1 7%, Nrf2 block inconclusive, Nrf2 activator 7% and ATXN viability inactive.
Cc1ccc(C)c(OCc2ccc(C(=O)Nc3ccc([N+](=O)[O-])cn3)o2)c1 was read as A549 tox-1 -3%, Nrf2 block 2.9µM*, Nrf2 activator 0%, ATXN viability inconclusive, FLuc counter 3 3%, A549 tox-2 -3% and Nrf2 ARE inh 5.2µM*.
`Cc1nc(N)nc(N)c1-c1ccc(Cl)c(Cl)c1` gave A549 tox-1 -6%, ATXN2 expr inh 7.9µM*!, Nrf2 block inconclusive, Nrf2 activator 4%, ATXN viability inactive, FLuc counter 3 2%, A549 tox-2 -12% and Nrf2 ARE inh 1.2µM*.
Screening COc1ccc(C(=O)Nc2ccc(Cl)c(S(=O)(=O)Nc3ccccc3OC)c2)cc1 returned A549 tox-1 -12%, ATXN2 expr inh inconclusive, Nrf2 block 7.3µM*, Nrf2 activator 0%, ATXN viability inactive, FLuc counter 3 inconclusive, A549 tox-2 -10% and Nrf2 ARE inh 9.2µM*.
COc1ccc2[nH]c(=O)c3c(c2c1)OC(C)(C)C=C3 was read as A549 tox-1 -18%, ATXN2 expr inh 20%, Nrf2 block 8.2µM*, Nrf2 activator -1%, ATXN viability inactive, FLuc counter 3 -14%, A549 tox-2 -23% and Nrf2 ARE inh 12µM*.
`COc1ccc(N(C(=O)CNC(=O)c2ccco2)C(C(=O)NC2CCCC2)c2ccc(C)o2)cc1` (stereo not drawn) gave A549 tox-1 -5%, ATXN2 expr inh -13%, Nrf2 block 1%, Nrf2 activator 0% and ATXN viability inactive.
Screening Cc1cc(OCC(=O)Nc2ccncc2)cc(C)c1Br returned A549 tox-1 -8%, ATXN2 expr inh -21%, Nrf2 block 9.2µM*, Nrf2 activator 0%, ATXN viability inactive, FLuc counter 3 -10%, A549 tox-2 11% and Nrf2 ARE inh 8.2µM*.
